test system: VDR:RXRa (NR concentration 270 nM, RXRa partner concentration 90 nM); assay: PBM binding z-score (relative to random genomic background probes); higher = stronger binding; sequences stand for … in GC…GCGATTGACAGCGTAGAATGAAGG
Experimental: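 Protein-binding microarray (Agilent 4x180K custom design, double-stranded 60-nt probes: 5' GC cap, 34-nt variable region, 24-nt constant primer region; full probe sequence given). Purified or IVT nuclear receptor:RXRα heterodimers (3:1 NR:RXRα, mostly 270:90 nM) or homodimers were incubated for 1 h in PBS with 2% milk and no ligand, then detected with Alexa488 antibodies. Fluorescence from o1-orientation probes (~5 replicates averaged) was converted to z-scores against 500 random hg19 background probes. Variable regions are seed direct-repeat (DR0–DR5) sites, all their single-nucleotide variants and half-site ablations.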

Sequence | PBM binding z-score
GCGACTGGGGCAAAGCAGGATACCATAAGGTTGG | -0.613
CCTCGGAGGAGAGAAGGTCAGAGCTGTCCGCTTT | 0.722
CGTCAAAGTTCACGGTAACGTAACAGAAAGCAGC | 4.74
TCATATAGGTAATACTGGTGAAAGTCGGCATCTA | 0.963
ACTAGCAGGCCAATGGTCACTCAAGATTAGTCCG | -0.614
CCTAGCAGCCCAGGGTCACTCAAGCATTTCGCTT | 2.44
GGAACGAGGGCATTCGAGGTGATAGCATGGCGAT | 2.4
ACTAGCAGGCCAAGTTTTGGTCACTCAAACAAAG | -0.348
GCTAGTTGGTCAGTATAAGGTCACACACCGGTCG | 3.24
TAGCCTAGGTCAGACCGGGCCAGTATACGCTATA | 0.854
CCTAGTTGGTCAAGGCCACACACGCTATAGGTAC | 0.31
ACTATTAGTTGACTTTGGGCAACCGATACGACGC | 0.238
ATCTCTCGGTAAAAGTTCAGTGAATCCCGAGGAT | 1.03
GCAGACAGGTGAAACGCCGGTAACTCAGGGTGGC | -0.708
CGAACTAGGTCAGACCAGGACAGTGAAGGATGAT | 1.03
CTGCCAAGGTGAACAAGGTCGTTGATTACTATTC | 5.88
TGAATGAGGTTATAAGATCAGGAAACGTTGCAAA | 1.01
CCTTACTGGTCACGAGGTTATAGCACGACGAGCG | 1.86
CGTCCAAGGTCATAGGAGGTCAGTGAAGACAGAT | 6.46
CGTGCAAGGTCAGCAGGTCAGTGAAAGCGACGTG | 4.25

Sequence | PBM binding z-score
CGTCCAAGGTCATAGTAGGTCAGTGAAGACAGAT | 5.64
TCGAGTAGGTTACCAATGGGGCATTAAGCTTTCT | 0.0667
TCAGATAGGTAAACAGGTGAAAGTCCGTAAGTTA | 0.923
CCTACTGGGCCATCAGGTAATTGATATCAACGTT | -0.176
ACTAGTTGGTCGGCTGAGGTCACACACAATTCGG | 3.94
CCTAGCAGGTCAATCTGGGTCACTCAAGGCTTGA | 4.94
ACTATTAGTTGAGACGAGGGCAACCGGTAGGTTG | 0.837
TCACATAGGTAAAGGTGAAAGTCGAACGATATGA | 1.32
ACAAGCAGGCCAAGTTTGGGTCACTCAAACAAAG | 0.676
AGAATGAGGTTAAGATCATGGAAACAGAATACAT | 1.28
CCTGCTTGGTCATGGTCAGCTAATCTACAGTATG | -0.22
GCTGCTAGGTCAACTGATGCTCAGCTAAAGCTCG | 1.38
TTAGCAAGGTGAGCTGAGGTCGTTGATCCAACTC | 4.01
CCAACTAGGTCATCCAGGACAGTGAATACATTGA | 4.58
TCTGCTAGGACAGTTGGTCAGCTAACGAGCTGCC | -0.792
ATCTCAAGGTAAAAGTTCAGTGAATCCCGAGGAT | 1.6
ATCTGTAGGTAACAAGTTCAGTGAAAGAGAGGAC | 2
TATAGTTGGTCACGGAGGTCACACACGACGGGTA | 5.81
CCTGCTGGGCCATCAGGTCATTGATATCAACGTT | 1.59
CCTTACGGGTAACTGACAGGTTATAGCATTTGGA | 0.0689

From the supplement of paper PMC6555819
